# Source: PubChem BioAssay (EPA / NIEHS)
# Inconclusive results are not listed. Calls of active or inactive are those of the source. The calls were made as follows: active = hit-call score of the fitted dose curve at least 0.9, where 1 is the maximum; inconclusive = response in the unintended direction; inactive = score below 0.9.
# Biological target: Nuclear receptor subfamily 1 group I member 2 (Homo sapiens) (UniProt O75469)
# Assay: ATG_PXR_TRANS: Attagene TRANS-FACTORIAL HepG2 Assay for human Pregnane X Receptor (PXR) (AID 2283008)
# Method in brief: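 Measures mRNA induction of a GAL4-UAS-driven reporter in human HepG2 cells transiently expressing PXR fused to Gal4, following 24 h treatment. DMSO served as negative control and baseline.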
# Nuclear receptor subfamily 1 group I member 2 (Homo sapiens), sequence (O75469 whole entry, looked up): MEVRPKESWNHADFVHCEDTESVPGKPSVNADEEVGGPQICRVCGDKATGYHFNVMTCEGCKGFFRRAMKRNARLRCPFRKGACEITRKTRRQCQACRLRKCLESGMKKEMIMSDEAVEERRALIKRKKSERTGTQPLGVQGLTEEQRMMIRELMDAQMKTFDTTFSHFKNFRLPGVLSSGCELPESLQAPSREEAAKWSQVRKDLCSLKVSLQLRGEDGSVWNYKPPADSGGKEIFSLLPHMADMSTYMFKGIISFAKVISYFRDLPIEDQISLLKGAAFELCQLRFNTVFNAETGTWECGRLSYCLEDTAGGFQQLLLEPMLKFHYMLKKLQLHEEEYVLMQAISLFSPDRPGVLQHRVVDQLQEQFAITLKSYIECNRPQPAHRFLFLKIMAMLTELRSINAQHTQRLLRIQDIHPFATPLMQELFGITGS
SMILES,outcome,AC50
O=C(O)c1cc(I)cc(I)c1I,inactive,–
C=CCCl,inactive,–
COCCl,inactive,–
COc1ccc(N)cc1,inactive,–
CC1(C)[C@H](/C=C2\CCSC2=O)[C@@H]1C(=O)OCc1coc(Cc2ccccc2)c1,–,0.731 µM (active)
Nc1cccnc1,inactive,–
N#CCC#N,inactive,–
C=CCN=C=S,inactive,–
C[CH2][Hg][S]c1ccccc1C(=O)O,inactive,–
O=S(=O)(F)C(F)(F)C(F)(F)C(F)(F)C(F)(F)F,inactive,–
CCOC(=O)OC1=C(c2cc(C)ccc2C)C(=O)NC12CCC(OC)CC2 (stereo unspecified),inactive,–
O=C(CCl)Nc1ccccc1,inactive,–
C[C@H]1C(=O)O[C@@H]2CCN3CC=C(COC(=O)[C@](C)(O)[C@]1(C)O)[C@H]23,inactive,–
CCOP(=O)(OCC)SCCSCC,inactive,–
COC(=O)c1cc(Oc2ccc(Cl)cc2Cl)ccc1[N+](=O)[O-],–,13.7 µM (active)
Clc1cc(C(Cl)(Cl)Cl)cnc1Cl,inactive,–
N#Cc1ccccc1Cl,inactive,–

SMILES,outcome,AC50
CCCCOC(C)=O,inactive,–
N#Cc1ccncc1,inactive,–
c1csc(-c2ccc(-c3cccs3)s2)c1,–,8.5 µM (active)
OC(Cc1ccccc1Cl)(Cn1cncn1)C1(Cl)CC1 (stereo unspecified),–,7.37 µM (active)
C=CC(=O)[O][Sn]([CH2]CCC)([CH2]CCC)[CH2]CCC,–,0.237 µM (active)
O=C1C=CC(=O)c2ccccc21,inactive,–
CN(C)c1ccc(N=O)cc1,inactive,–
CCCCCCCCCCCCCCC(Br)C(=O)O (stereo unspecified),inactive,–
O=S1(=O)OC(c2cc(Br)c(O)c(Br)c2)(c2cc(Br)c(O)c(Br)c2)c2ccccc21,inactive,–
Cc1ccccc1OP(=O)(Oc1ccccc1)Oc1ccccc1,–,0.736 µM (active)
Brc1c(Br)c(Br)c(Oc2c(Br)c(Br)c(Br)c(Br)c2Br)c(Br)c1Br,inactive,–
COP(=S)(OC)Oc1cc(Cl)c(I)cc1Cl,–,21.8 µM (active)
O=C1c2ccccc2C(=O)C1C(=O)C(c1ccccc1)c1ccc(Cl)cc1 (stereo unspecified),–,2.45 µM (active)
c1cc[c]([Sb]([c]2ccccc2)[c]2ccccc2)cc1,–,8.18 µM (active)
O=C(Nc1ccc(Br)cc1)c1cc(Br)cc(Br)c1O,–,4.69 µM (active)
CCCCCCCCCCCCN(C)C,inactive,–

# Biological target: human Retinoic Acid Receptor gamma (RARg), RARG (gene 5916) (UniProt P13631)
# Sequence (P13631 whole entry, looked up): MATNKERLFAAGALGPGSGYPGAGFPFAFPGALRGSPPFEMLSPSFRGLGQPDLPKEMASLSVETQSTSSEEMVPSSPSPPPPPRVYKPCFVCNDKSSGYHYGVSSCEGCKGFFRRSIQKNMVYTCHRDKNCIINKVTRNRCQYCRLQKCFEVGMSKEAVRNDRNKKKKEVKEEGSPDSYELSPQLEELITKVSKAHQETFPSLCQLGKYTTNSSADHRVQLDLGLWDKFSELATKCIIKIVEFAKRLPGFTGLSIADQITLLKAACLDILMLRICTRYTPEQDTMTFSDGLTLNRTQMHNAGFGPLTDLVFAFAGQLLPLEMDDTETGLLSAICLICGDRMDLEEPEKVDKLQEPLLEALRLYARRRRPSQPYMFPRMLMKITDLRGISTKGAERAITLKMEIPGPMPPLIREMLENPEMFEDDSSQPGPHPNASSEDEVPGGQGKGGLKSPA
# Assay: ATG_RARg_TRANS: Attagene TRANS-FACTORIAL HepG2 Assay for human Retinoic Acid Receptor gamma (RARg) (AID 2283009)
# Method in brief: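 HepG2 transiently transfected with GAL4-UAS reporter units and chimeric NR-Gal4 constructs; 24 h compound exposure. Reporter mRNA quantified by RT-PCR, FAM labeling, HpaI digestion and capillary electrophoresis; gain-of-signal versus DMSO.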
row,SMILES,outcome
1,C=CCCl,inactive
2,C[CH2][Hg][S]c1ccccc1C(=O)O,inactive
3,CCOP(=O)(OCC)SCCSCC,inactive
4,COC(=O)c1cc(Oc2ccc(Cl)cc2Cl)ccc1[N+](=O)[O-],inactive
5,C#CCO,inactive
6,C=CC(=O)OCC(COC(=O)C=C)(COC(=O)C=C)COC(=O)C=C,inactive
7,CCCCOC(C)=O,inactive
8,N#Cc1ccncc1,inactive
9,OC[P+](CO)(CO)CO,inactive
10,c1csc(-c2ccc(-c3cccs3)s2)c1,inactive
11,OC(Cc1ccccc1Cl)(Cn1cncn1)C1(Cl)CC1 (stereo unspecified),inactive
12,CN(C)c1ccc(N=O)cc1,inactive
13,O=S1(=O)OC(c2cc(Br)c(O)c(Br)c2)(c2cc(Br)c(O)c(Br)c2)c2ccccc21,inactive
14,Brc1c(Br)c(Br)c(Oc2c(Br)c(Br)c(Br)c(Br)c2Br)c(Br)c1Br,inactive
15,O=C1c2ccccc2C(=O)C1C(=O)C(c1ccccc1)c1ccc(Cl)cc1 (stereo unspecified),inactive
16,COc1ccc([N+](=O)[O-])cc1O,inactive
17,O=C(Nc1ccc(Br)cc1)c1cc(Br)cc(Br)c1O,inactive
18,CCCCCCCCCCCCN(C)C,inactive

# Biological target: human RAR-related Orphan Receptor beta (RORb), RORB (gene 6096) (UniProt Q92753)
# Sequence (Q92753 whole entry, looked up): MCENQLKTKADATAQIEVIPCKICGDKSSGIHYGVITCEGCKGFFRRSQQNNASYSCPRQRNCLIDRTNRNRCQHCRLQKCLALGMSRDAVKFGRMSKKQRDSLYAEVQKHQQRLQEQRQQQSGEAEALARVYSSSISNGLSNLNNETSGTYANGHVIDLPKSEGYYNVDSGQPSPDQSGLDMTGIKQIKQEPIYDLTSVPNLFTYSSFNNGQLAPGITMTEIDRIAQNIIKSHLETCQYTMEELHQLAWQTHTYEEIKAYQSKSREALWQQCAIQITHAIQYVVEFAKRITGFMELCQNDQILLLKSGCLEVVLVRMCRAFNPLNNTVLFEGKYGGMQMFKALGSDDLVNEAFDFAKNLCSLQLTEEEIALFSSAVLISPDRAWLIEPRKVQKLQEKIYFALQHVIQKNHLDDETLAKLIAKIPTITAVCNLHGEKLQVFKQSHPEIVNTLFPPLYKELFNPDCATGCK
# Assay: ATG_RORb_TRANS: Attagene TRANS-FACTORIAL HepG2 Assay for human RAR-related Orphan Receptor beta (RORb) (AID 2283010)
# Method in brief: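 HepG2 cells transiently transfected with GAL4-UAS reporter units expressing chimeric NR-Gal4 protein; reporter mRNA measured 24 h after dosing by RT-PCR, 6-FAM labelling and capillary electrophoresis. Gain-of-signal fitted relative to DMSO baseline.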
row,SMILES,outcome
1,COc1ccc(N)cc1,inactive
2,CC1(C)[C@H](/C=C2\CCSC2=O)[C@@H]1C(=O)OCc1coc(Cc2ccccc2)c1,inactive
3,C=CCN=C=S,inactive
4,Brc1ccc(Br)cc1,inactive
5,C[CH2][Hg][S]c1ccccc1C(=O)O,inactive
6,CCOC(=O)OC1=C(c2cc(C)ccc2C)C(=O)NC12CCC(OC)CC2 (stereo unspecified),inactive
7,CCOP(=O)(OCC)SCCSCC,inactive
8,Clc1cc(C(Cl)(Cl)Cl)cnc1Cl,inactive
9,N#Cc1ccccc1Cl,inactive
10,C#CCO,inactive
11,C=CC(=O)OCC(COC(=O)C=C)(COC(=O)C=C)COC(=O)C=C,inactive
12,CCCCOC(C)=O,inactive
13,N#Cc1ccncc1,inactive
14,c1csc(-c2ccc(-c3cccs3)s2)c1,inactive
15,O=C1C=CC(=O)c2ccccc21,inactive
16,CN(C)c1ccc(N=O)cc1,inactive
17,O=S1(=O)OC(c2cc(Br)c(O)c(Br)c2)(c2cc(Br)c(O)c(Br)c2)c2ccccc21,inactive
18,Brc1c(Br)c(Br)c(Oc2c(Br)c(Br)c(Br)c(Br)c2Br)c(Br)c1Br,inactive
19,O=C1c2ccccc2C(=O)C1C(=O)C(c1ccccc1)c1ccc(Cl)cc1 (stereo unspecified),inactive
20,COc1ccc([N+](=O)[O-])cc1O,inactive
21,O=C(Nc1ccc(Br)cc1)c1cc(Br)cc(Br)c1O,inactive

# Biological target: human RAR-related Orphan Receptor gamma (RORg), RORC (gene 6097) (UniProt P51449)
# Sequence (P51449 whole entry, looked up): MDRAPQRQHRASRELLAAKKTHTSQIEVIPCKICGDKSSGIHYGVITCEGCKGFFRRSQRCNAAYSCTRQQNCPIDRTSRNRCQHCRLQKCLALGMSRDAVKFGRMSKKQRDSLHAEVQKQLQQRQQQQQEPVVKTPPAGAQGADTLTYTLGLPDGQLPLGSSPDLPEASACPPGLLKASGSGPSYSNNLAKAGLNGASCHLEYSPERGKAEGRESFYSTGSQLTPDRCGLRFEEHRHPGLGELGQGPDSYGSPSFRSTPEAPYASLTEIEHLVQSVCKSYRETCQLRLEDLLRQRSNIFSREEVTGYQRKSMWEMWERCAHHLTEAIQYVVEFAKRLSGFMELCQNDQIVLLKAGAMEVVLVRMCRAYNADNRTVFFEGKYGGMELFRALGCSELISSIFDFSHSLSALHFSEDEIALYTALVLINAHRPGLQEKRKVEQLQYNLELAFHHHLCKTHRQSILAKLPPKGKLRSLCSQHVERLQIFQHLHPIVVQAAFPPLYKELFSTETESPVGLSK
# Assay: ATG_RORg_TRANS: Attagene TRANS-FACTORIAL HepG2 Assay for human RAR-related Orphan Receptor gamma (RORg) (AID 2283011)
# Method in brief: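 Readout: reporter transcript induction (RT-PCR, fluorescent primer extension, capillary electrophoresis) after 24 h compound exposure of transiently transfected HepG2 cells carrying a RORg-Gal4 chimera and GAL4-UAS reporters; DMSO served as baseline, with increasing signal fitted.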
row,SMILES,outcome
1,C=CCCl,inactive
2,COCCl,inactive
3,COc1ccc(N)cc1,inactive
4,C[CH2][Hg][S]c1ccccc1C(=O)O,inactive
5,CCOP(=O)(OCC)SCCSCC,inactive
6,COC(=O)c1cc(Oc2ccc(Cl)cc2Cl)ccc1[N+](=O)[O-],inactive
7,C#CCO,inactive
8,C=CC(=O)OCC(COC(=O)C=C)(COC(=O)C=C)COC(=O)C=C,inactive
9,CCCCOC(C)=O,inactive
10,OC(Cc1ccccc1Cl)(Cn1cncn1)C1(Cl)CC1 (stereo unspecified),inactive
11,O=C1C=CC(=O)c2ccccc21,inactive
12,CN(C)c1ccc(N=O)cc1,inactive
13,CCCCCCCCCCCCCCC(Br)C(=O)O (stereo unspecified),inactive
14,Brc1c(Br)c(Br)c(Oc2c(Br)c(Br)c(Br)c(Br)c2Br)c(Br)c1Br,inactive
